Sampled rows, rich in hits. Any-hit rate of the full collection: about 1.3%.
PREPL inh: PREPL enzyme inhibitors, primary screen, biochemical, fluorescence polarization. Prolyl endopeptidase-like (Homo sapiens), Q4J6C6. recombinant PREPL, fluorescence polarization activity-based probe. inhibition, % at 5.96 µM. 0.68% of 320,000 active; in the data active means inhibition above about 43%
LYPLA2 inh: LYPLA2 inhibitors, primary screen, counter-screen for PME1 inhibitor project, biochemical, fluorescence polarization, FP-Rh probe ABPP; Acyl-protein thioesterase 2 (Homo sapiens), O95372; recombinant LYPLA2; inhibition, % at 5.9 µM; 0.38% of 320,000 active; AID 2177, 2009;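 active means inhibition above the screen-wide mean plus 3 SD, limit set per campaign, cut at about 26% in these data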
Fam108B inh: mouse Fam108B serine hydrolase inhibitors, primary screen, counter-screen for RBBP9 inhibitor project, biochemical, fluorescence polarization; recombinant Fam108B, FP-Rh probe fluorescence polarization; inhibition, % at 9.51 µM; 0.33% of 300,000 active;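 active means inhibition above the screen mean inhibition plus 3 SD, computed separately per campaign, cut at about 18% in these data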;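 further: inhibitors lower polarization as less probe binds the enzyme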
PME-1 inh: PME-1 inhibitors via competitive probe labeling, primary screen, biochemical, fluorescence polarization, FP-Rh probe, HTS; recombinant PME-1; AID 2130, 2009; Protein phosphatase methylesterase 1 (Homo sapiens), Q9Y570; 0.53% of 320,000 active; inhibition, % at 5.9 µM;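 active means inhibition above the campaign mean of all compounds plus 3 SD, cut at about 26% in these data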;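 further: competitive labeling of PME-1 active site by serine hydrolase directed probe; inhibitors block probe labeling so polarization falls and inhibition rises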
Target sequence (Q9Y570 whole entry, looked up): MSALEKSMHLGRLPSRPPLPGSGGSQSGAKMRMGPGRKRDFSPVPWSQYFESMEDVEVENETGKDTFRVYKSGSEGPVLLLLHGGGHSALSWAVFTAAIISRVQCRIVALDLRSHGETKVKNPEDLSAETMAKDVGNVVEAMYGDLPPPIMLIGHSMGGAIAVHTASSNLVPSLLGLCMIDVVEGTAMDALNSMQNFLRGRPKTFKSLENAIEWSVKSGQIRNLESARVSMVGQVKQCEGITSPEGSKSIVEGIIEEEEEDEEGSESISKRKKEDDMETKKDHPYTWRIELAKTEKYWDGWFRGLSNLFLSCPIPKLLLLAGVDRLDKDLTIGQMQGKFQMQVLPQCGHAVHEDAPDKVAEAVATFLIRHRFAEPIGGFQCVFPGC
LYPLA1 inh: LYPLA1 inhibitors, primary screen, counter-screen for PME1 inhibitor project, biochemical, fluorescence polarization, FP-Rh probe ABPP | Acyl-protein thioesterase 1 (Homo sapiens), O75608 | recombinant LYPLA1 | inhibition, % at 5.9 µM | 0.16% of 320,000 active;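 active means inhibition above the mean of all tested compounds plus 3 SD, set per campaign, cut at about 14% in these data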;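 further: inhibitors block serine hydrolase probe labeling of LYPLA1 so polarization falls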
Target sequence (O75608 whole entry, looked up): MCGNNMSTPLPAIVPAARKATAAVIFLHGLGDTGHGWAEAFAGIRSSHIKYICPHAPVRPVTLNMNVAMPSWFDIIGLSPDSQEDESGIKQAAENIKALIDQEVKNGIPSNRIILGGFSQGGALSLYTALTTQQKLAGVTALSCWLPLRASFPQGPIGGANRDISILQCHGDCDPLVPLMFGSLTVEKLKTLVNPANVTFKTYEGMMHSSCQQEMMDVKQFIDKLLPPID
Fam108b inh conf: mouse Fam108b serine hydrolase inhibitors, confirmation, counter-screen for RBBP9 inhibitor project, biochemical, fluorescence polarization, triplicate; inhibition, % at 9.51 µM; 44% of 930 active; recombinant Fam108b, FP-Rh probe fluorescence polarization; AID 1978, 2009; shares compounds with Fam108B inh;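 active means inhibition above a limit from the primary screen, the mean over all compounds plus 3 SD, cut at about 19% in these data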;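 further: inhibitors free the probe so polarization falls as inhibition rises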
Fam108b ABPP HTS: inhibition of mouse Fam108b by HTS hits, late-stage follow-up, biochemical, gel-based ABPP, soluble recombinant form. fluorophosphonate probe. shares compounds with Fam108B inh. inhibition, % at 20 µM. AID 588649, 2011. 44% of 260 active; in the data active means inhibition above about 40%
Each line names hits and unclear results; the compound was inactive in the other large screens (follow-up assays come after a bar, where shown); ! = not confirmed by another sample.

Cc1ccc(S(=O)(=O)N2CCC(C(=O)OCC(=O)N3CCC(C)CC3)CC2)cc1C	none
Brc1csc(C=NNc2nc3ccccc3s2)c1	none (no result: PREPL inh, LYPLA2 inh, Fam108B inh, PME-1 inh, LYPLA1 inh) | Fam108b ABPP HTS 70
CN(Cc1ccccc1F)C(=O)CN1CCN(S(=O)(=O)c2ccc3c(c2)OCCCO3)CC1	none (no result: Fam108B inh)
CC1CCCCN1S(=O)(=O)c1ccc(C(=O)Nc2ccccc2-c2nc3ccccc3[nH]2)cc1 (centres undefined)	Fam108B inh 32, PME-1 inh 28 | Fam108b inh conf 72
CCN1CCN(C(=O)c2ccc(COc3cccc(Cl)c3)o2)CC1	none
COc1ccc(C(=O)/C=C/c2cn(CC(O)CN3CCN(C)CC3)c3ccccc23)cc1OC (centres undefined)	none
O=C(c1ccc(OCCN2CCCCC2)cc1)c1c(-c2ccc(O)cc2)sc2cc(O)ccc12	Fam108B inh 21 | Fam108b inh conf 24!
COc1cc(C2Nc3cccc4cccc(c34)N2)cc(OC)c1OC(C)=O	Fam108B inh 34 | Fam108b inh conf inactive
O=C(Nc1cccc(Cl)c1)c1cc(N=Nc2ccc([N+](=O)[O-])cc2Cl)ccc1O	Fam108B inh 26 | Fam108b inh conf inactive
COC(=O)c1ccc(=O)c2nc3/c(=C/O)c(O)cc(=O)c3[nH]c12	Fam108B inh 33 | Fam108b inh conf 49
O=C(COC(=O)CNC(=O)c1ccc(Cl)cc1)Nc1cccc(S(=O)(=O)N2CCCC2)c1	Fam108B inh 64 | Fam108b inh conf inactive
O=c1c2ccccc2nc(/C=C/c2cc(Br)ccc2O)n1CCO	none
Cc1ccnc(N=Cc2nc(-c3ccccc3Br)oc2O)c1	Fam108B inh 22 | Fam108b inh conf 80 | Fam108b ABPP HTS 75
CCOc1ccc(NC(=O)Nc2cc(-c3ccccc3)sc2C(=O)OC)cc1	Fam108B inh 22, PME-1 inh 34 | Fam108b inh conf inactive
COc1ccc(CN2C(=O)c3c(c(C)n(C)c3C)C2C(=O)NC2CCC(C)CC2)cc1 (centres undefined)	Fam108B inh 24 | Fam108b inh conf inactive
c1ccc(-c2nc(N3CCOCC3)c3ccccc3n2)nc1	none
CCN(CC)c1ccc(/C=C(/C#N)c2nc3ccccc3[nH]2)c(OC(C)C)c1	Fam108B inh 20 | Fam108b inh conf inactive
Cc1ccc(C)n1-c1cccc(C(=O)O)c1	Fam108B inh 35 | Fam108b inh conf 43 | Fam108b ABPP HTS inactive
Cc1cccc(/N=C/c2nc(-c3ccccc3Br)oc2O)n1	Fam108B inh 27 | Fam108b inh conf 37
CC[C@@]1(c2ccccc2)C(=O)N(C(=O)OC)N1C(=O)OC	none
O=C(Cn1cc(S(=O)(=O)Cc2cccc(F)c2)c2ccccc21)N1CCOCC1	none
COC(=O)c1ccc(NC(=O)CNc2ccccc2)cc1	none
N#C/C=C/N1CCC(Cc2ccccc2)CC1	none
Cc1ccc(SC2=C(Sc3ccc(C)cc3)C(=O)c3ccccc3C2=O)cc1	Fam108B inh 22 | Fam108b inh conf inactive
Cc1cc(OCC(=O)NCCCN2CCOCC2)c2c(C)c(C)c(=O)oc2c1	none
O=[N+]([O-])c1cc(Br)c(O)c(C=NNc2nnnn2-c2cccc3ccccc23)c1	none (no result: PREPL inh, LYPLA2 inh, Fam108B inh, PME-1 inh, LYPLA1 inh) | Fam108b ABPP HTS inactive
Cn1c2ccccc2c2cc(C=NNC(=O)c3cc(O)ccc3O)ccc21	none (no result: PREPL inh, LYPLA2 inh, Fam108B inh, PME-1 inh, LYPLA1 inh) | Fam108b ABPP HTS 85
CN1CCC(N(C)CC(C)(C)NS(=O)(=O)c2ccccc2)CC1	none
COc1cccc(/C=N/n2c(N)c(S(=O)(=O)c3cccs3)c3nc4ccccc4nc32)c1OC	none
Brc1ccc(N/N=C(/N=Nc2nn[nH]n2)c2ccccc2)cc1	Fam108B inh 25, PME-1 inh 51 | Fam108b inh conf 28
Cc1ccc2[nH]c(C)c(/C=N/Nc3nc4ccccc4s3)c2c1	Fam108B inh 27, PME-1 inh 58 | Fam108b inh conf inactive
O=C(O)/C=C/C(O)c1ccc(Cl)cc1 (centres undefined)	none
Nc1c(S(=O)(=O)c2cccc(Cl)c2)c2nc3ccccc3nc2n1/N=C/c1ccc(O)c(O)c1	PREPL inh 65, Fam108B inh 77, PME-1 inh 51 | Fam108b inh conf 140
Cc1cccc(N=Cc2nc(-c3ccccc3Br)oc2O)n1	none (no result: PREPL inh, LYPLA2 inh, Fam108B inh, PME-1 inh, LYPLA1 inh) | Fam108b ABPP HTS 50
Cc1ccc2[nH]c(O)c(N=Nc3nc4ccccc4s3)c2c1	none
O=C(N/N=C\c1ccc(COc2ccc([N+](=O)[O-])cc2)o1)c1ccc(Cl)cc1	none
Cc1cc(NC(=O)CCC(=O)N(CC(=O)NC2CCCC2)c2cccc(F)c2)no1	none
COc1cccc(NC(=O)CN(C)C(=O)C2CCN(C(=O)c3ccccc3C)CC2)c1	Fam108B inh 19 | Fam108b inh conf inactive
Cn1c2ccccc2c2cc(/C=N/NC(=O)c3cc(O)ccc3O)ccc21	Fam108B inh 46, PME-1 inh 50 | Fam108b inh conf 40
COC(=O)c1sc(-c2ccccc2)cc1NC(=O)C1CC1	none
O=C(O)CSc1c(-c2ccccc2)c2cc(Cl)ccc2[nH]c1=O	none
CCOC(=O)Cc1csc(NC(=O)Nc2cccc(OC)c2)n1	none
COc1ccc(CCc2nnc(CCC(=O)NCc3ccc4ncccc4c3)o2)cc1	none
Cc1cc(C)c(NC(=O)CS(=O)CC(=O)N2CCN(c3cccc(C)c3C)CC2)c(C)c1 (centres undefined)	none
CCCCN1C2CCCC1CC(NC(=O)c1cccc(Cl)c1)C2 (centres undefined)	none
O=C(NCCc1ccc(Cl)cc1)C1CCCN1C(=O)Nc1ccccc1 (centres undefined)	Fam108B inh 31 | Fam108b inh conf inactive
CC(=O)N1CCN(c2ccc(NCc3cccs3)cc2)CC1	none
Cc1cccc(NS(=O)(=O)c2ccc(C)c(C(=O)NCc3ccncc3)c2)c1	none
CCOC(=O)c1ccc(N2CCOCC2)c(NS(=O)(=O)c2ccc(F)cc2)c1	none
Cc1ccc(C2(c3ccc(C)cc3)NC(=O)N(CC(N)=O)C2=O)cc1	none
CSCC(=O)N1CCCC(N2CCN(c3cccc(C(F)(F)F)c3)CC2)C1 (centres undefined)	none
O=C(Nc1nc(-c2ccccc2)cs1)c1ccccc1NS(=O)(=O)c1ccc(F)cc1	Fam108B inh 24 | Fam108b inh conf inactive
COC(=O)c1ccc(OCCN2CCCCCC2)cc1	none
CC(=O)NCCn1ccc2ccccc21	Fam108B inh 22 | Fam108b inh conf inactive
